Rows were chosen to be rich in hits. Some 7.9% of all compounds tested hit in one or more screens of this group.
SW480 rerep = A quantitative high throughput screen for small molecules that induce DNA re-replication in SW480 colon adenocarcinoma cells. SW480 DNA re-replication, Hoechst DNA content imaging, 48 h. Potency, µM (top dose mostly 46.1 µM), for the others: at the top dose re-replication activation, usual class: activators. actives 1.8% (n = 340,000); note: % of control where 0% means no effect; nearly all actives have a fitted effect of over 55% in size
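Readout is total intensity of Hoechst-stained nuclei, excited at 405 nm and collected at 500-530 nm. Compound treatment lasted 48 hr at 37 C in 5% CO2 before staining.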
KB-3-1 cytotox = qHTS assay for MDR1-selective chemotherapeutics: Primary screen using the parental adenocarcinoma cell KB-3-1. KB-3-1 viability, CellTiter-Glo ATP luminescence, 72 h. Potency, µM (highest dose often 46.1 µM), hits mostly cytotoxic. actives 1.4% (n = 400,000). AID 1347075, 2019; note: % is set by controls: 0 for no effect and ±100 for the full control effect; nearly all actives have a fitted effect of over 60% in size
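Viability of parental KB-3-1 cells, measured by CellTiter-Glo luminescence, followed a 72 h incubation at 37 °C with pinned compounds in phenol-red-free DMEM containing 10% FBS.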
MCF10A rerep = A quantitative high throughput screen for small molecules that induce DNA re-replication in MCF 10a normal breast cells. MCF 10A DNA re-replication, Hoechst nuclear intensity, 48 h. Potency, µM (series often up to 46.1 µM), without a hit: top-dose activity, positive = re-replication, actives largely listed as activators. actives 2.9% (n = 350,000); note: % of control where 0% means no effect; nearly all actives have a fitted effect of over 50% in size
HT1080NT lethal = qHTS for induction of synthetic lethality in tumor cells producing 2HG: qHTS for the HT-1080-NT fibrosarcoma cell line. HT-1080-NT fibrosarcoma viability, CellTiter-Glo ATP luminescence, 48 h. Potency, µM (top dose mostly 46.1 µM), inactives show top-dose activity, negative = less viability, actives largely listed as cytotoxic. actives 1.6% (n = 360,000). AID 686970, 2013;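 note: NT is the 2HG producing partner of a matched IDH1 knockdown line; 0% = DMSO-treated cells and -100% = media-only wells without cells; nearly all actives have a fitted effect of over 55% in size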
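Read-out is CellTiter-Glo luminescence after 10 minutes at room temperature, following 48 hours' compound treatment of HT-1080-NT cells (750 cells/well, RPMI, 5% FBS, 37 degrees C).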
KB-V1 cytotox = qHTS assay for MDR1-selective chemotherapeutics: Primary screen using the drug-selected MDR subline cells KB-V1; AID 1347076, 2019; KB-V1 MDR cells viability, CellTiter-Glo, 72 h; actives 3.4% (n = 400,000); Potency, µM (series often up to 46.1 µM), most hits filed as cytotoxic; note: % is set by controls: 0 for no effect and ±100 for the full control effect; nearly all actives have a fitted effect of over 60% in size
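Drug-selected KB-V1 cells, grown in DMEM lacking phenol red with 10% FBS, receive compound titrations; after three days at 37 degrees C, surviving cell ATP is quantified by CellTiter-Glo luminescence and responses normalized and curve-fitted.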
HT1080 IDH1KD tx = qHTS for induction of synthetic lethality in tumor cells producing 2HG: qHTS for the HT-1080-IDH1KD cell line. Potency, µM (top dose mostly 46.1 µM), for inactives: at the top dose activity, negative = toxicity, hits mostly cytotoxic. HT-1080 IDH1 knockdown viability, ATP luminescence, 48 h. actives 2% (n = 360,000);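 note: 0% = DMSO wells and -100% = cell-free medium wells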
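Cytotoxicity counter-line: IDH1KD HT-1080, 48 h, CellTiter-Glo. Curves classed by r2, magnitude and activity.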
Starred values were filed as active, the others as inactive; i = inactive; ? = inconclusive; nt = no result shown; ! = not active in a repeat; [ ] = dose if it differs, or a comment. Calls come from the whole dose curve; as a rule, active = well fitted curve in the direction sought with a large enough effect; inconclusive = small, poorly fitted or top-dose-only effect, or another doubt; inactive = no such curve, though single readings can be large; an effect the other way counts as inactive or inconclusive. Potency is the fitted concentration of half-maximal effect.

SMILES	SW480 rerep	KB-3-1 cytotox	MCF10A rerep	HT1080NT lethal	KB-V1 cytotox	HT1080 IDH1KD tx
CC(=O)c1sc(-c2ccccc2)cc1N	-5%	i	2%	-1%	?	-4%
CCOC(=O)CC[C@H](NC(=O)Cn1cnc2c(NCc3ccccc3)ncnc21)C(=O)OCC	-1%	i	-3%	-28%	i	-16%
CN1CCN(C(=O)CCN2C(=O)S/C(=C/c3ccc(Cl)cc3)C2=O)CC1	-5%	i	?	21%	?	10%
CN(Cc1ccc(F)cc1)C(=O)c1cccc(S(=O)(=O)N2CCN(c3ccc(F)cc3)CC2)c1	?	13µM*	7%	?	?	-16%
CS(=O)(=O)N1CCCC(C(=O)N2CCc3ccccc3C2)C1 (configuration not stated)	10µM*	i	2.9µM*	-2%	i	-2%
Cc1nc([N+](=O)[O-])c(Br)n1CC(=O)c1ccc(F)cc1	?	i	21µM*	?	i	18µM*
CCOC(=O)[C@@H]1[C@H]2COc3ccccc3[C@H]2N2C(=O)N(c3ccc(Cl)cc3)C(=O)[C@]12C	25%	i	?	-23%	i	3%
CCOC(=O)c1noc2ncnc(N3CCC(C)CC3)c12	nt	i	nt	nt	i	nt
Nc1cc(Cl)ccc1C(=O)OCC(=O)NCc1cccs1	-4%	i	-8%	-3%	i	0%
COc1cccc(CN(C)CC(=O)Nc2cccc(S(=O)(=O)N(C)c3ccccc3)c2)c1OC	-2%	?	?	3%	2.6µM*	-2%
O=C(c1ccccc1)c1nn(-c2ccc(Cl)cc2)c(=O)cc1C(F)(F)F	?	?	12µM*	18µM*	18µM*	21µM*
O=C(Nc1ccc(-c2nnc3n2CCCCC3)cc1)c1cc2ccccc2o1	2%	i	0%	0%	i	-6%
Cc1ccsc1C1NC(=O)c2c(sc3c2CCCC3)N1 (configuration not stated)	-3%	i	?	9%	15µM*	8%
CCN1CCN(C(=O)c2ccc(N3CC4CC(C3)c3cccc(=O)n3C4)c(NC(=O)c3cc(OC)cc(OC)c3)c2)CC1 (configuration not stated)	-3%	i	-1%	4%	i	11%
OC[C@@H]1CN(C2CCCC2)C[C@H](n2cnc3c(NC4CC4)ncnc32)O1	nt	i	nt	?	i	20%
O=C(NCc1ccc2c(c1)OCO2)C1CCN(c2ccc(S(=O)(=O)N3CCCC3)cc2)CC1	6%	?	2%	-2%	2.6µM*	0%
CCOc1ccc(-c2nnc3sc(COc4ccc(Cl)cc4)nn23)cc1	0%	i	14%	17%	i	13%
CCN(CC)CCn1c(NS(=O)(=O)c2ccc(C)cc2)nc2ccccc21	-6%	i	7%	-7%	21µM*	-2%
COc1cc(C2C3=C(CCCC3=O)Nc3[nH]n(-c4ccccc4)c(=O)c32)ccc1OC(C)=O (configuration not stated)	21µM*	i	7.3µM*	1%	i	3%
COc1ccc(Br)cc1/C=N/NC(=O)c1ccc(COc2ccc3c(c2)CCC3)o1	18%	i	12µM*	-21%	i	?
CCn1cc(Cl)c(C(=O)NNC(=O)CCn2ccc([N+](=O)[O-])n2)n1	-14%	i	-8%	9%	i	6%
CCOC(=O)CN1C(=O)S/C(=C/c2ccc(O)c([N+](=O)[O-])c2)C1=O	0%	?	0%	18µM*	?	-25%
Cn1cc(C(=O)N/N=C/c2ccc3c(c2)OCO3)c2ccccc21	?	8.2µM*	?	21µM*	?	12µM*
CN(C)CCNC(=O)c1ccccc1	-9%	i	-4%	0%	i	1%
N#Cc1cccc(OC2=NS(=O)(=O)c3ccccc32)c1	nt	i	nt	nt	?	nt
SMILES	SW480 rerep	KB-3-1 cytotox	MCF10A rerep	HT1080NT lethal	KB-V1 cytotox	HT1080 IDH1KD tx
O=C(CCCCCN1C(=O)c2cccc3cccc(c23)C1=O)NC1CCS(=O)(=O)C1 (configuration not stated)	18µM*	i	-2%	-5%	i	-1%
O=C(Nc1cccc(C(=O)OCc2cc(=O)n3nc(C4CC4)sc3n2)c1)c1cccc(F)c1	nt	i	nt	nt	?	nt
COCCNCCCCOc1ccccc1-c1ccccc1	15%	i	11%	-2%	?	-21%
COc1ccc(C(CNC(=O)c2cccc(S(=O)(=O)N3CCOCC3)c2)N2CCCC2)cc1 (configuration not stated)	-3%	i	9%	-9%	i	-8%
O=[N+]([O-])c1cccc(CP(=O)(c2ccccc2)c2ccccc2)c1	2%	i	12%	-8%	21µM*	-8%
CN1CCc2c(c3ccccc3n2Cc2ccccc2)C1	?	?	23%	?	?	16µM*!
COc1ccc(N/N=C(\C=N\O)C(=O)c2ccc(OC)cc2)cc1	?	?	6.5µM*	?	i	?
CCOCCCNC(=O)c1ccc2c(c1)OCO2	-9%	i	4%	10%	i	10%
NC(=O)c1sc2nc(-c3ccccc3)c3c(c2c1N)CCCC3	15µM*	i	21µM*	-7%	i	-1%
O=C(CN1CCOCC1)Nc1ncc(Cc2cccc3ccccc23)s1	22%	i	?	?	13µM*	0%
CCOc1ccc2[nH]c3c(NCC(C)C)ncnc3c2c1	-2%	i	7%	-14%	i	-17%
CC(C)(C)S(=O)(=O)/C(C#N)=C/Nc1ccccn1	-7%	i	-1%	3%	i	-10%
Cc1ccc(-n2c3c(c(=O)[nH]c2=O)C(NC(=O)c2ccccc2F)(C(F)(F)F)C(=O)N3)cc1C (configuration not stated)	nt	i	nt	nt	i	nt

Compound activity as filed in PubChem BioAssay.
